Data reported in PubChem BioAssay.

Legend:
[1] = biological target: Tumor necrosis factor receptor superfamily member 10B (Homo sapiens) (UniProt O14763); assay: caspase-8 TRAIL sensitization, hit retest, confirmation, cell-based, NB7+caspase-8, with/without TRAIL, luminescence panel (AID 651596); details: NB7 neuroblastoma + caspase-8, TRAIL sensitization, luminescence viability, with TRAIL, mean of runs, at 10 µM, stronger effect = higher value
[2] = as above; details: NB7 neuroblastoma + caspase-8, without TRAIL, luminescence viability, without TRAIL, mean of runs, at 10 µM

Tumor necrosis factor receptor superfamily member 10B (Homo sapiens), sequence (O14763 whole entry, looked up): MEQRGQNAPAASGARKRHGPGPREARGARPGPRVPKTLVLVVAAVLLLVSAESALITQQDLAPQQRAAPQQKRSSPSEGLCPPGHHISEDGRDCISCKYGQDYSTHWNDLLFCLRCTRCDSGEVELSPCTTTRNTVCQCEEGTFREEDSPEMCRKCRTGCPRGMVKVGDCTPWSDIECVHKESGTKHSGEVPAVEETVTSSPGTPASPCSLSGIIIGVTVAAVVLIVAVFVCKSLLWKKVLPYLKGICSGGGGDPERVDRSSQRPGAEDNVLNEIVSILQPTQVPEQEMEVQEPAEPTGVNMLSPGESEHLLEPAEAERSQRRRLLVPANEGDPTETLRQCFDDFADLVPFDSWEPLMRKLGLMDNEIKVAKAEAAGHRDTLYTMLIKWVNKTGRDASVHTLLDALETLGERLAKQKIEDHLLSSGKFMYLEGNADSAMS

| SMILES | activity [1] [%] | activity [2] [%] |
| --- | --- | --- |
| Cc1ccc(NC(=O)COc2ccccc2[N+](=O)[O-])nc1 | 60.5 | 62.8 |
| CCOC(=O)c1nn(-c2ccc3c(c2)CCN3C(C)=O)cc1O | 47 | 47.6 |
| O=C(/C=C/c1ccccc1)Nc1ccc2c(c1)C(=O)NC2=O | 14.6 | 19.9 |
| Cc1ccc2nc(NC(=O)c3cccs3)sc2c1 | 72.1 | 71.2 |
| COc1ccccc1NC(CC(=O)c1ccccc1)C(=O)OCC(=O)c1ccc(F)cc1 (stereo not drawn) | 69.5 | 65.9 |
| CC(C)C(=O)N1CCN(c2ccc(NC(=O)c3ccc([N+](=O)[O-])o3)cc2Cl)CC1 | 75.4 | 97.5 |
| N/C(=N\OC(=O)c1ccc2ccccc2c1)c1ccccc1Cl | 99.4 | 99.2 |
| Cc1ccc(CSc2nc3ccncc3[nH]2)cc1 | 98.5 | 99.2 |
| CCOc1ccc(C(=O)Nc2cc(C)on2)cc1 | 64.9 | 61.7 |
| C=C(C)c1cc2c(ccc3ccc(=O)oc32)o1 | 92.6 | 91 |
| CC(C)C[C@H](NC(=O)c1nc[nH]c1C(=O)N[C@@H](CCCCNC(=O)OC(C)(C)C)C(=O)OC(C)(C)C)C(=O)OC(C)(C)C | 84.7 | 68.1 |
| Cc1nnc(NC(=O)c2nc(S(=O)(=O)Cc3ccccc3)ncc2Cl)s1 | 94.5 | 84.9 |
| Cc1ccc(-c2nc3cc(N)ccc3o2)c(C)c1 | 61 | 49.5 |
| Cc1ccc(Nc2nc(CSc3nnnn3C)cs2)cc1 | 23.2 | 8.93 |
| Cc1ccc(NC(=O)c2ccc3nsnc3c2)c(Cl)c1 | 60.6 | 58.2 |
| CCc1ccc(Nc2n[n+](-c3ccccc3)c(-c3ccc(N(CC)CC)cc3)s2)cc1 | 45.2 | 41.2 |
| O=C1CN(C(=O)Cn2ncc(Cl)c(Cl)c2=O)c2ccccc2N1 | 99.4 | 99.5 |
| N=c1cc(C2(O)CCCCC2)n2c(nc3ccccc32)s1 | 93.5 | 89 |
| CNC(=O)c1cc(Oc2ccc(NC(=O)Nc3ccc(Cl)c(C(F)(F)F)c3)cc2)ccn1 | 88.9 | 63.2 |
| C[n+]1c(-c2ccccc2)cc2c(=Cc3ccccc3)c3ccccc3n21 | 73.1 | 75.4 |
| COc1cccc2oc3cc(C#CC4(O)CCCCC4)ccc3c(=O)c12 | 71.2 | 68.8 |
| CCOC(=O)COc1ccc(-c2nnc(-c3ccccc3)o2)cc1 | 43.2 | 33.8 |

| SMILES | activity [1] [%] | activity [2] [%] |
| --- | --- | --- |
| Cn1c(=N)n(CC(=O)c2ccc(F)cc2)c2ccccc21 | 75.8 | 67.5 |
| O=[N+]([O-])c1c(Nc2ccccc2O)cc(Cl)c2nonc12 | 63.9 | 98.3 |
| O=C(/C=C/c1ccc(Cl)cc1Cl)N1CCc2ccccc21 | 47.9 | 51.4 |
| O=C(/C=C/C(Cl)(Cl)Cl)Nc1ccc(Cl)cc1 | 98.8 | 98.9 |
| CC(C)(C)OC(=O)NCCCC[C@H](NC(=O)c1[nH]cnc1C(=O)N[C@@H](Cc1ccccc1)C(=O)OC(C)(C)C)C(=O)OC(C)(C)C | 84 | 64.7 |
| Cc1ccc2nc(-c3ccc(NC(=O)CCN4C(=O)c5ccccc5C4=O)cc3)sc2c1 | 73.7 | 63.9 |
| Nc1ccc(-c2ncc(-c3ccccc3)o2)cc1 | 28.2 | 29.8 |
| Cc1ccc2cc(NC(=O)c3ccccc3)ccc2n1 | 55 | 43.6 |
| COc1ccc(/C=C/c2nc3ccccc3c(=O)o2)cc1 | 83.2 | 83.6 |
| c1ccc(-n2nnc3c(N4CCOCC4)ncnc32)cc1 | 74.7 | 74.7 |
| O=c1c2ccccc2oc2ccc(C#CC3(O)CCCCC3)cc12 | 86.2 | 84.8 |
| COc1ccc2nc(N3C(=O)CNC3=S)sc2c1 | 51.8 | 49.4 |
| C/C(=N\NC(=O)c1ccc(Cl)cc1)c1ccccn1 | 32.2 | 51 |
| O=C(OCn1ncc(Cl)c(Cl)c1=O)c1ccc(C(F)(F)F)cc1 | 95.2 | 94 |
| COc1ccc(-c2cc(-c3ccccc3)c(C#N)c(S(C)(=O)=O)n2)cc1 | 79.3 | 96.9 |
| Cc1ccnc(NC(=O)/C=C/c2cccs2)c1 | 84.1 | 81.5 |
| Brc1nc(-c2ccccc2)nc(-c2ccccc2)c1Br | 98.9 | 99.2 |
| CCc1ccc(CNC(=O)Cc2ccc(NC(=O)C3=C(C)OCCS3)cc2)cc1 | 58.8 | 59 |
| S=c1nc[nH]c2nc[nH]c12 | 64.5 | 69 |
| COc1ccc(C2C(C(=O)N3CCN(c4ccccc4)CC3)c3ccccc3C(=O)N2C)cc1 (stereo not drawn) | 69.5 | 66.3 |
| Cn1cnc([N+](=O)[O-])c1Sc1nc(N)nc2c1ncn2C1CC(O)C(CO)O1 (stereo not drawn) | 68.8 | 65.6 |
| O=C(Nc1ccc(N2CCN(C(=O)c3ccccc3)CC2)cc1)c1cc2ccccc2o1 | 70.8 | 50.3 |
